# According to PMC8384837, “Expanding the binding specificity for RNA recognition by a PUF domain”:
# Target: PUM1 PUF domain R5-LYR (Homo sapiens, UniProt Q14671 828-1176, C1007L;R1008Y;Q1011R)
# Test: yeast three-hybrid, YBZ-1, SC-Leu-His + 0.5 mM 3-AT, 4 days
# Conditions: tags: N-Gal4 AD-HA kept; label: inside an RPR1-promoter hybrid RNA with tandem MS2 sites; ssRNA
# Procedure, shortened: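 The interaction score is the log change in how often each variant appears, from input to selection. Frequencies came from PCR-amplified, Illumina-sequenced repeat regions of Pumilio-1 PUF domain libraries grown in strain YBZ-1 (LexA–MS2 coat fusion, HIS3 reporter) alongside matching RNA elements. Input plates were SC-Leu and selection plates were SC-Leu-His + 0.5 mM 3-AT, each for four days, and the log2 calculation used a pseudocount of 1 where a variant was absent.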
row,Sequence,binding signal
1,GGCUAGAACUAGUGGAUCCCCCGGCGCCCGGCGGCUCGAGCCCGGGUAAGUGUCAAUAGUCUGCAUGCCGCCGGGCGCCAUGCCUGCAGGUCGACUCUAGAAAACAUG,3.17 log2 enrichment (interaction score)
2,GGCUAGAACUAGUGGAUCCCCCGGCGCCCGGCGGCUCGAGCCCGGGUAAGUGUAAAUAGUCUGCAUGCCGCCGGGCGCCAUGCCUGCAGGUCGACUCUAGAAAACAUG,4.43 log2 enrichment (interaction score)
3,GGCUAGAACUAGUGGAUCCCCCGGCGCCCGGCGGCUCGAGCCCGGGUAAGUGUGAAUAGUCUGCAUGCCGCCGGGCGCCAUGCCUGCAGGUCGACUCUAGAAAACAUG,0.51 log2 enrichment (interaction score)
4,GGCUAGAACUAGUGGAUCCCCCGGCGCCCGGCGGCUCGAGCCCGGGUAAGUGUUAAUAGUCUGCAUGCCGCCGGGCGCCAUGCCUGCAGGUCGACUCUAGAAAACAUG,3.43 log2 enrichment (interaction score)
